This is an account of results in ChEMBL document CHEMBL4808148, “HDAC6 screening dataset using tau-based substrate in an enzymatic assay yields selective inhibitors and activators” (2021).

Molecules are shown by their SMILES. In all, about 5,600 compounds went through this assay and about 390 (7%) showed an effect of 50% or more. For the sample, strong results were picked, then their nearest neighbours and some compounds at random.

In this experiment the target is T1, Protein deacetylase HDAC6 (Homo sapiens) (UniProt Q9UBN7).
T1 sequence (whole entry): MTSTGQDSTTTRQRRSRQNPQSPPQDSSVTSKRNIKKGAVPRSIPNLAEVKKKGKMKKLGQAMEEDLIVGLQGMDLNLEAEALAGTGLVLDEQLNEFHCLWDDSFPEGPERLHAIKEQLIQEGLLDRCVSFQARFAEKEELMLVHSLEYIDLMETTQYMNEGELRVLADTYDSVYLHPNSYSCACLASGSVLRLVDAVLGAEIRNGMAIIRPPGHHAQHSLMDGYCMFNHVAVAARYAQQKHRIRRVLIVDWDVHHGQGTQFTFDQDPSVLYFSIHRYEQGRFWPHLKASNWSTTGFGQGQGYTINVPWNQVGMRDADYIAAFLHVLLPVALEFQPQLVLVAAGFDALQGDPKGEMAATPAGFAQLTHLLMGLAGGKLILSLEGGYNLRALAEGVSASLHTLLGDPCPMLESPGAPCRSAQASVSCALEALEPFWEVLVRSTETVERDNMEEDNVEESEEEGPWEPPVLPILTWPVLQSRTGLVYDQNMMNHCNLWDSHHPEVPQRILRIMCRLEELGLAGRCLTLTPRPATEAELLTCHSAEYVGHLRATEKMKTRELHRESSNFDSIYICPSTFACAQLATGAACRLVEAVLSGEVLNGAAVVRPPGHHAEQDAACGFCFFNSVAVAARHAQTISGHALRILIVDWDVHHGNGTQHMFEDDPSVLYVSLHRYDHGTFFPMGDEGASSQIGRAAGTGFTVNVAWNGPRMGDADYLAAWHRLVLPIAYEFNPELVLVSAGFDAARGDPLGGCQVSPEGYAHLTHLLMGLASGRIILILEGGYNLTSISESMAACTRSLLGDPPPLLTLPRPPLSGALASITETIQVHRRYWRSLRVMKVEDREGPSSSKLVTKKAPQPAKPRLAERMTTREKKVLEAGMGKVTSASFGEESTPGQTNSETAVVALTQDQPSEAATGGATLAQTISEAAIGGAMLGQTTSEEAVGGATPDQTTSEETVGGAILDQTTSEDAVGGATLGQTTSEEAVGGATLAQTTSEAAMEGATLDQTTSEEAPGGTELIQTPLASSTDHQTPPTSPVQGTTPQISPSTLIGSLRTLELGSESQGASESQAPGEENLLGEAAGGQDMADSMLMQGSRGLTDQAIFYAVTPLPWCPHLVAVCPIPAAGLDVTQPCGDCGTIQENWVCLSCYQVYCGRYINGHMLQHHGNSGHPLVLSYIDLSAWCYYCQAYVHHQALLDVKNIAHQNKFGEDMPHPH
The settings on record: at 10 µM.

With `COc1ccccc1S(=O)(=O)Nc1ccc2c(c1)CN(C)C(=O)N2`, the inhibition (usually the relative decrease from the control value, in per cent) was -9.44%. With `O=C(Nc1c[nH]nc1-c1nc2ccc(CN3CCOCC3)cc2[nH]1)NC1CC1`, the inhibition amounted to 32.3%. Regarding `CCN(CC)CCCC(C)Nc1nc(C)cc(Nc2ccc3nc(C)cc(N)c3c2)n1` (centres undefined), the inhibition is -7.44%. `O=c1cc(-c2ccc(O)cc2)oc2cc(O)cc(O)c12`: the inhibition was found to be 97%.

With `Sc1nc2ccccc2s1`, the inhibition turned out to be 52.6%. Consider `N[C@H](C(=O)O)c1ccc(O)cc1`, for which the inhibition turned out to be 4.75%.

As to `O=C(NCC(=O)N1CCCC1)Nc1ccc2cnccc2c1`, the inhibition came out at -7.55%.

As to `Cc1cc(O)c2c(c1)C(=O)c1cccc(O)c1C2=O`, the inhibition came out at 82.4%. Turning to `CCN(CC)CCOc1ccc(Nc2ncc3cc(-c4c(Cl)cccc4Cl)c(=O)n(C)c3n2)cc1`, the inhibition stood at 12.6%. Consider `COc1ccc(F)c(F)c1C(=O)c1cnc(NC2CCN(S(C)(=O)=O)CC2)nc1N`, for which the inhibition was determined as -5.57%. Turning to `COc1cc(C(=O)NS(=O)(=O)c2ccccc2C)ccc1Cc1cn(C)c2ccc(NC(=O)OC3CCCC3)cc12`, the inhibition came out at 73.7%.

As to `COc1oc(=O)c2cc(N)ccc2c1Cl`, the inhibition turned out to be 22.8%. Regarding `Cn1cc(C2=C(c3ccc(Cl)cc3Cl)C(=O)NC2=O)c2ccccc21`, the inhibition was -5.95%. In the case of `CC(=O)Oc1ccccc1C(=O)Nc1ccccc1`, the inhibition amounted to 87.4%. On to `O=C(COc1ccc(Cl)cc1)N1CCN(Cc2ccc3c(c2)OCO3)CC1`, for which the inhibition is 6.09%. Under `CC(C)Oc1ccc(Cc2ccc(NC3=NCCN3)cc2)cc1` stands 64%; under `Cn1cc(-c2ccncc2)c(-c2ccc(OCc3ccc4ccccc4n3)cc2)n1`, 4.18%. With `CC/C=C(\C(=O)N[C@@H]1C(=O)N2C(C(=O)OCOC(=O)C(C)(C)C)=C(COC(N)=O)CS[C@H]12)c1csc(N)n1`, the inhibition is 4.66%. On to `CN(C)CCC=C1c2ccccc2COc2ccccc21`, for which the inhibition is -7.53%. `Cc1nc2n(c(=O)c1CCN1CCC(c3noc4cc(F)ccc34)CC1)CCCC2O` (centres undefined): the inhibition came to -9.07%. Consider `Cn1cnc([N+](=O)[O-])c1Sc1ncnc2[nH]cnc12`, for which the inhibition was 12.8%. Turning to `CC1=C(/C=C/C(=C/C=C/C(C)=C/C(=O)O)c2ccc(C)cc2)C(C)(C)CCC1`, the inhibition was 32.2%. As to `Nn1cnc2cc3ccccc3cc2c1=O`, the inhibition was 17.4%. Consider `CC(=O)Nc1ccc(S(=O)(=O)Nc2ccc([N+](=O)[O-])cc2)cc1`, for which the inhibition was determined as 17.7%. Take `CC#CC(=O)N1CCC[C@H]1c1nc(-c2ccc(C(=O)Nc3ccccn3)cc2)c2c(N)nccn12`: the inhibition is 10.6%.

In the case of `COc1cc(C(=O)O)ccc1NC(=O)[C@@H]1N[C@@H](CC(C)(C)C)[C@](C#N)(c2ccc(Cl)cc2F)[C@H]1c1cccc(Cl)c1F`, the inhibition was 11.2%. On to `Cn1nc(-c2ccc(C(F)(F)F)cc2)nc2c(=O)n(C)c(=O)nc1-2`, for which the inhibition stood at 12.3%. As to `CCNCCCNCCCCNCCCNCC`, the inhibition came to 4.88%. On to `Cc1c(-c2ccccc2)oc2c(C(=O)OCCN3CCCCC3)cccc2c1=O`, for which the inhibition is 11.8%. Consider `N[C@H](C(=O)O)c1ccc(O)c(C(=O)O)c1`, for which the inhibition is -8.79%. In the case of `O=C(O)c1cnn(-c2nc3cc(OC(F)(F)F)c(Cl)cc3[nH]2)c1` it was 59.5%; in that of `CC(=O)c1c(C)c2cnc(Nc3ccc(N4CCNCC4)cn3)nc2n(C2CCCC2)c1=O`, 3.93%; in that of `COC(c1ccccc1)(c1ccccc1)[C@H](Oc1nc(C)cc(C)n1)C(=O)O`, -8.71%. Consider `Cc1nn(C)c2c1C(c1ccc(C(F)(F)F)cc1)C(C#N)=C(N)O2` (centres undefined), for which the inhibition was determined as 27.3%. In the case of `O=C(CCCCCCC(=O)NO)NO` it was 99.2%; in that of `Cc1cccc(C)c1NC(=O)c1ccccc1C(=O)O`, 2.75%; in that of `CC(C)NC(=O)N1CC[C@H](NC2=Nc3cc(F)ccc3N(CC(F)F)c3ccc(Cl)cc32)C1`, 29.2%. Consider `Cc1cc(=O)oc2c(C=O)c(O)ccc12`, for which the inhibition is -7.63%. Under `CCCCC/C=C\C/C=C\C/C=C\CCCCC(=O)O` stands 20.4%; under `CC(C)c1cc(-c2n[nH]c(=O)n2-c2ccc3c(ccn3C)c2)c(O)cc1O`, 29.4%; under `Nc1cc(F)ccc1NC(=O)/C=C/c1cnn(C/C=C/c2ccccc2)c1`, 12.4%. `Nc1nc(=O)c2c([nH]1)NC[C@H](CNc1ccc(C(=O)N[C@@H](CCC(=O)O)C(=O)O)cc1)N2C=O`: the inhibition is 3.47%. Regarding `COc1ccc(Nc2nccc(NCCO)n2)cc1`, the inhibition is 37.2%. In the case of `COc1cc2nc(N3CCN(C(=O)C4COc5ccccc5O4)CC3)nc(N)c2cc1OC` (centres undefined), the inhibition came out at 6.59%. As for `OCc1c[nH]c2ccccc12`, the inhibition worked out at 2.93%. Regarding `CCN(CC)c1ccc(C(=C2C=CC(=[N+](CC)CC)C=C2)c2ccccc2)cc1`, the inhibition amounted to 101%. As for `O=C(O)c1cc(-c2ccc(F)cc2F)ccc1O`, the inhibition was 60.9%. Turning to `COc1ccccc1CC(=N)N1C[C@@H]2C(=O)CCC(c3ccccc3)(c3ccccc3)[C@@H]2C1`, the inhibition was 5.85%. `Cc1ccc2c(c1)C(=O)C1(O)CCN(c3ccccc3)C1=N2` (racemic): the inhibition was 1.13%.
